KCNH2 WT inh – blocks the wildtype human KCNH2 potassium channel | U2OS, BacMam KCNH2, thallium flux FluxOr; stronger effect = lower value | activity change, % at 1.84 µM | 0.37% of 340,000 active | AID 720551;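 active means maximum activity change below -70%; inconclusive means maximum activity change between -70% and -50%; inactive means maximum activity change above -50%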; further: on the % scale 0 is the no-effect control and ±100 the full control effect
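U2OS cells were transduced with wild-type KCNH2 virus (2.03 x 10^8 / mL) for 4 h at room temperature, then cultured overnight at 37 C. Thallium flux was read with FluxOr dye. Rate constants were normalized to DMSO controls.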
KCNH2 3.1 inh – blocks the human KCNH2 3.1 channel isoform; U2OS KCNH2 3.1, thallium flux FluxOr; stronger effect = lower value; activity change, % (tested at about 1.8 µM); 0.95% of 340,000 active;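 active means maximum activity change below -70%; inconclusive means maximum activity change from -70% to -50%; inactive means maximum activity change above -50%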;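 further: thallium influx rate constant from kinetic fluorescence after stimulation buffer; on the % scale 0 is the no-effect control and ±100 the full control effect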
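Steps: virus added to U2OS suspension (4 h, RT, dark); medium with 10% FBS added, cells plated, 37 C overnight; FluxOr/Red40 loading buffer 45 min RT; stimulation buffer, 2 min kinetic read; rate constant normalized.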
GLP1R inv ag – GLP-1 receptor (human) inverse agonism; Potency, µM (series often up to 38.3 µM), for inactives: at the highest dose activity change, negative = inhibition, actives largely listed as inhibitors; HEK293 GLP-1R CRE-luciferase, luminescence, 24 h; GLP-1R form is constitutively active; 1.6% of 410,000 active; further: potency means the concentration at half of the fitted maximal effect; on the % scale 0 is the no-effect control and ±100 the full control effect; nearly all actives have a fitted effect of over 55% in size
Target sequence (P43220 whole entry, looked up): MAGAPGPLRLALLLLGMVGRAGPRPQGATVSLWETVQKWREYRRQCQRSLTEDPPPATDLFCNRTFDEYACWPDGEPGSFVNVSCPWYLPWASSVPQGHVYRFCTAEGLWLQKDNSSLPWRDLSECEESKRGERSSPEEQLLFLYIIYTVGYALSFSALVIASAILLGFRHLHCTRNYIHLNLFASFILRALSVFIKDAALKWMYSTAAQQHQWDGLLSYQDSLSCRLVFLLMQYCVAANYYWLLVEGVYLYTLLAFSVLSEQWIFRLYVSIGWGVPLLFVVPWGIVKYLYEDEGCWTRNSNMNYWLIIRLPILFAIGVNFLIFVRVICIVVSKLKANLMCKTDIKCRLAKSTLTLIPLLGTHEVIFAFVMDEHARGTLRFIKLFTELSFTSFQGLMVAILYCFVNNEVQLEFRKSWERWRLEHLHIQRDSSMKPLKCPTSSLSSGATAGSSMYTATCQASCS
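Cells are plated, allowed 12 hours at 37 deg C, then treated with compounds for 24 hr before luciferase detection reagent is added and luminescence is read after 12 min at room temperature. The HEK293 line carries constitutively active GLP-1R with a cAMP-responsive reporter.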
GLP-1R agonist – agonists of human GLP-1 receptor; P43220; HEK293 GLP-1R CRE-luciferase, luminescence, 4-6 h; cells express a hypersensitive GLP-1R form; Potency, µM (titrated, usually from 45.6 µM), without a hit: top-dose activation, usual class: activators; 0.007% of 380,000 active; further: potency means the concentration at half of the fitted maximal effect; % of control where 0% means no effect
GLP1R cytotox – cytotoxic in the GLP-1 receptor inverse agonist counter-screen; HEK293 cAMP-luciferase reporter cells, luminescence, 24 h; 0.13% of 410,000 active; Potency, µM (doses to about 38.3 µM), without a hit: at the top dose activity change, negative = inhibition, usual class: inhibitors;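 further: loss of luciferase light is scored as toxicity; potency means the concentration at half of the fitted maximal effect; on the % scale 0 is the no-effect control and ±100 the full control effect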
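Cells in DMEM/10% Nu serum/1% pen-strep, 1536-well format. Pre-incubated 12 h, dosed with 23 nL compound, incubated a further 24 h. Luciferase detection, 12 min at room temp, luminescence.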
GLS inhibitor – blocks human kidney-isoform glutaminase activity | AID 624170 | O94925 | GLS enzymatic activity, qHTS titration | 0.21% of 410,000 active | Potency, µM (series often up to 45.5 µM), without a hit: at the highest dose activity change, negative = inhibition, most hits filed as inhibitors; further: potency means the concentration at half of the fitted maximal effect; on the % scale 0 is the no-effect control and ±100 the full control effect
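Enzyme dispensed in phosphate buffer (45 mM, pH 8.2, 0.02% Tween-20), compounds pinned in, then 1 mM L-glutamine solution and the glutamate oxidase–HRP–Amplex Red mix added; fluorescence read immediately and again after 30 min at room temperature.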
The depositor's hits bear a star; i = inactive; ? = inconclusive; . = not tested or not shown. Compounds with a hit are over-represented: about 2.8% of the library has one in this group of screens. Unless noted, the call rests on the fitted dose curve; in most records, active means well fitted curve in the direction sought with a large enough effect; inconclusive means small, poorly fitted or top-dose-only effect, or another doubt; inactive means no such curve, though single readings can be large; an effect the other way counts as inactive or inconclusive.

SMILES	KCNH2 WT inh	KCNH2 3.1 inh	GLP1R inv ag	GLP-1R agonist	GLP1R cytotox	GLS inhibitor
COc1ccccc1CCNC(=O)c1cc(C2CC2)nc2c1cnn2C(C)C	-11	-8	10µM*	29%	0%	-5%
CCOC(=O)Nc1ccc2c(c1)N(CCCN(C)C)c1ccccc1CC2	25	-36	13µM*	-6%	3%	2%
CC(C)(C)NC(=O)C(c1ccncc1)N(C(=O)Cn1nnc(-c2ccc(F)cc2)n1)c1ccccc1F (centres undefined)	-8	12	-20%	1%	-17%	16%
O=C(CSc1nnc(-c2ccc(O)cc2)o1)c1ccc(Br)cc1	.	.	8.9µM*	.	-7%	-2%
CCC(CC)NC(=O)c1ccccc1Oc1ccccc1	-19	30	?	2%	1%	-1%
Cc1ccc(NS(=O)(=O)c2ccc3[nH]c4c(c3c2)CCCCC4)cc1	.	.	11µM*	.	?	-13%
Cc1ccc(-c2cc(C(=O)NN=C3CCCC3)c3ccccc3n2)cc1	-197*	16	-3%	1%	-22%	-1%
COC(=O)c1ccc(CN2CCC(Oc3ccc(C(=O)N4CCCCC4)cc3)CC2)cc1	16	-8	?	-3%	-5%	2%
Cc1c(Cl)cccc1-n1ncc(C(=O)Nc2ccc(Br)cc2F)c1C1CCNCC1	.	.	?	.	-18%	-2%
CCCCOc1ccc(C(=O)OC2CC(C)N(C)CC2C)cc1 (centres undefined)	18	-33	3.5µM*	16%	19%	11%
CCCN(CCC)CC(O)COc1ccc([N+](=O)[O-])cc1 (centres undefined)	-75*	?	-26%	-1%	-18%	14%
Cc1cccc(CSc2nnc(CCCCCNC(=O)OC(C)(C)C)o2)c1	-1	11	7.1µM*	19%	-1%	0%
COC(=O)c1ccc(C)c(-n2c(=O)n(Cc3ccccc3)c(=O)c3[nH]cnc32)c1	-3	-3	221%	?	-3%	-4%
COc1ccc(/C=N/Nc2nc(NCc3ccco3)nc(Nc3ccc(OC)cc3)n2)cc1	-4	-93*	-15%	19%	-17%	1%
COc1ccc(-c2ccc(C(C)=O)cc2)cc1[C@H]1[C@@H]2C=CCC[C@@]2(C)C(=O)N1Cc1ccccc1	1	-13	-27%	4%	-8%	3%
CCc1cccc(NC(=O)C2CCCN(c3ncnc4c3nc3n4CCCCC3)C2)c1 (centres undefined)	-13	-12	6.3µM*	8%	-10%	5%
COc1ccccc1C(c1c(N)n(C)c(=O)n(C)c1=O)C(C)[N+](=O)[O-] (centres undefined)	-1	-20	-1%	6%	-8%	1%
O=C(CN1CCCCCC1)NC(c1ccccc1)c1ccccc1	17	-82*	?	-5%	-20%	15%
CC(C)c1ccc(NC(=O)C2CCN(C(=O)[C@@H]3Cc4ccccc4CN3)CC2)cc1	-17	-88*	?	-4%	-26%	2%
Cc1cc(CN2CCC(n3nccc3NC(=O)c3ccccc3Cl)CC2)cc(C)c1O	-1	-77*	-15%	-5%	1%	62%
CC1=C(C(=O)OCCOc2ccccc2)C(c2ccc(C)o2)C2=C(CC(C)(C)CC2=O)N1 (centres undefined)	4	-15	7.9µM*	-1%	10%	4%
O=C1C(Nc2ccccc2)=C/C(=N/S(=O)(=O)c2cccs2)c2ccccc21	-16	-21	i	-37%	4.5µM*	7%
CO/N=C\CC(=O)Nc1ccc(Oc2ccccc2)cc1	i	-3	1.3µM*	10%	-23%	6%
O=C(Nc1ccc(F)c(Cl)c1)C1CCN(S(=O)(=O)c2ccc3c(c2)CCCN3C(=O)C2CCC2)CC1	.	.	?	.	0%	5%
N#Cc1c(-c2ccccc2)cc(-c2ccccc2)nc1SCC(O)CS(=O)(=O)Cc1ccccc1 (centres undefined)	.	.	?	.	1%	-5%
SMILES	KCNH2 WT inh	KCNH2 3.1 inh	GLP1R inv ag	GLP-1R agonist	GLP1R cytotox	GLS inhibitor
COc1ccccc1N1CCN(C(=O)c2cc3c(=O)n(Cc4cccnc4)ccc3nc2C)CC1	.	.	6%	.	4%	5%
O=C(CN1CCN(S(=O)(=O)c2ccc(Br)cc2)CC1)N/N=C/c1ccc(Br)s1	-27	-76*	?	9%	?	4%
O=c1c(-c2cc3ccccc3[nH]2)nc2ccccc2n1C(CCc1ccccc1)c1nc2ccccc2[nH]1 (centres undefined)	.	.	3.2µM*	.	i	.
S=c1[nH]nc(-c2cccnc2)n1/N=C/c1ccc(Br)s1	-19	-99*	31%	10%	18%	11%
CN1/C(=C\C(=O)Nc2cccc(Cl)c2)C(C)(C)c2ccccc21	2	.	5µM*	11%	?	3%
CN(C)CC/C=C1\c2ccccc2COc2ccccc21	10	-1	10µM*	-1%	-10%	-1%
COc1ccc(OCC(O)CN2CCc3ccccc3C2)cc1 (centres undefined)	6	-22	?	-1%	-12%	13%
CCCN1C(=O)C2(c3ccccc31)c1c(oc3ccc(F)cc3c1=O)C(=O)N2CCCOC(C)C (centres undefined)	.	.	13%	.	6%	4%
Cc1cc(Cl)ccc1NC(=O)NC1CCN(S(=O)(=O)c2ccc(F)cc2)CC1	-4	-17	6.3µM*	-5%	?	3%
CCOC(=O)c1ccc(NC(=O)CCn2c(=O)c3cccn3c3cccnc32)cc1	.	.	16%	.	-14%	1%
CCCOc1ccc(C(O)C(CN2CCOCC2)c2ccccc2)cc1 (centres undefined)	-4	-3	?	-9%	-7%	7%
CCCCN1CCC(CN2C(=S)NC[C@@H]2CC(C)C)CC1	39	4	-1%	7%	-10%	2%
COc1ccc2c(CNC3CCC(C)CC3)c(C(=O)O)n(Cc3ccccc3)c2c1 (centres undefined)	.	.	-18%	0%	-24%	-9%
O=C(CCC1CCCN(C(=O)c2cc(F)ccc2F)C1)N1CCN(c2ccccn2)CC1 (centres undefined)	-4	-5	-18%	9%	7%	2%
CNc1c(NC(=O)c2cc(OC)cc(OC)c2)c(=O)oc2ccccc12	.	.	9%	.	1%	13%

Bioassay records from PubChem BioAssay.
